Experimental data as given in PubChem BioAssay AID1159580 (chemical genetic matrix, 2015).
Where “and” joins values, the source holds several entries; their conditions need not be identical. Equal entries are not always repeated. Screen size: about 5,500 compounds; about 2,000 (36%) were called active. Inconclusive results (about 18%) are left out. Rule as the data show it: active = normalized growth mostly below about 0.91 (no sharp cut-off); inconclusive = no clear call, values can overlap the other calls; inactive = mostly above about 0.92. The list shows a part of the results.

Experiment: chemical genetic growth profiling, strain panel (AID 1159580);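 also: tested at 20 µM; growth read once vehicle control cultures reached saturation at 30 °C; 1 = growth at the plate median or of vehicle wells; lower values mean less growth of the strain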
Settings: growth OD

Measured: normalized growth

CC(CN1c2ccccc2Sc2ccccc21)N(C)C (configuration not stated)
inactive: S. cerevisiae deletion strains, locus YKL009W, strain mrt4, stronger effect = lower value 0.924 | S. cerevisiae deletion strains, locus YKL068W, stronger effect = lower value 0.982 | S. cerevisiae deletion strains, locus YKL085W, strain MDH1 (second series), stronger effect = lower value 0.965 | S. cerevisiae deletion strains, locus YKL085W, strain MDH1, stronger effect = lower value 0.965 | S. cerevisiae deletion strains, locus YKL160W, strain elf1, stronger effect = lower value 0.913 | S. cerevisiae deletion strains, locus YKL190W, strain CNB1, stronger effect = lower value 0.995 | S. cerevisiae deletion strains, locus YKR001C, strain vps1, stronger effect = lower value 0.968 | S. cerevisiae deletion strains, locus YKR026C, strain gcn3, stronger effect = lower value 0.972 | S. cerevisiae deletion strains, locus YKR091W, strain srl3, stronger effect = lower value 0.983 | S. cerevisiae deletion strains, locus YLL026W, stronger effect = lower value 0.943 | S. cerevisiae deletion strains, locus YLL041C, strain sdh2, stronger effect = lower value 0.982 | S. cerevisiae deletion strains, locus YLR027C, strain aat2, stronger effect = lower value 0.932 | S. cerevisiae deletion strains, locus YLR039C, strain RIC1, stronger effect = lower value 1.23 | S. cerevisiae deletion strains, locus YLR058C, strain SHM2, stronger effect = lower value 0.957 | S. cerevisiae deletion strains, locus YLR102C, strain apc9, stronger effect = lower value 0.981 | S. cerevisiae deletion strains, locus YLR113W, strain HOG1, stronger effect = lower value 1.03 | S. cerevisiae deletion strains, locus YLR221C, strain rsa3, stronger effect = lower value 0.969 | S. cerevisiae deletion strains, locus YLR258W, strain gsy2, stronger effect = lower value 0.974 | S. cerevisiae deletion strains, locus YLR262C, strain YPT6 (second series), stronger effect = lower value 1.07 | S. cerevisiae deletion strains, locus YLR262C, strain YPT6, stronger effect = lower value 1.34 | S. cerevisiae deletion strains, locus YLR268W, strain sec22, stronger effect = lower value 0.947 | S. cerevisiae deletion strains, locus YLR320W, strain mms22, stronger effect = lower value 0.944 | S. cerevisiae deletion strains, locus YLR330W, strain CHS5, stronger effect = lower value 0.993 | S. cerevisiae deletion strains, locus YLR342W, strain FKS1 (second series), stronger effect = lower value 0.928 | S. cerevisiae deletion strains, locus YLR357W, strain rsc2, stronger effect = lower value 0.99 | S. cerevisiae deletion strains, locus YLR370C, strain arc18, stronger effect = lower value 0.938 | S. cerevisiae deletion strains, locus YLR371W, strain rom2, stronger effect = lower value 0.962 | S. cerevisiae deletion strains, locus YLR384C, strain iki3, stronger effect = lower value 0.968 | S. cerevisiae deletion strains, locus YLR418C, strain cdc73, stronger effect = lower value 0.955 | S. cerevisiae deletion strains, locus YML016C, strain PPZ1, stronger effect = lower value 0.985 | S. cerevisiae deletion strains, locus YML032C, strain rad52, stronger effect = lower value 0.908 | S. cerevisiae deletion strains, locus YML120C, strain ndi1, stronger effect = lower value 0.921 | S. cerevisiae deletion strains, locus YML124C, strain tub3, stronger effect = lower value 0.983 | S. cerevisiae deletion strains, locus YMR058W, strain fet3, stronger effect = lower value 0.94 | S. cerevisiae deletion strains, locus YMR078C, strain ctf18, stronger effect = lower value 0.98 | S. cerevisiae deletion strains, locus YMR125W, strain sto1, stronger effect = lower value 0.988 | S. cerevisiae deletion strains, locus YMR129W, stronger effect = lower value 0.97 | S. cerevisiae deletion strains, locus YMR205C, strain PFK2, stronger effect = lower value 0.968 | S. cerevisiae deletion strains, locus YMR223W, strain ubp8, stronger effect = lower value 0.992 | S. cerevisiae deletion strains, locus YMR231W, strain pep5, stronger effect = lower value 0.983 | S. cerevisiae deletion strains, locus YMR263W, strain SAP30, stronger effect = lower value 0.999 | S. cerevisiae deletion strains, locus YMR307W, strain GAS1, stronger effect = lower value 1.12 | S. cerevisiae deletion strains, locus YNL067W, strain RPL9B, stronger effect = lower value 0.924 | S. cerevisiae deletion strains, locus YNL071W, strain lat1, stronger effect = lower value 0.969 | S. cerevisiae deletion strains, locus YNL128W, strain TEP1, stronger effect = lower value 1.02 | S. cerevisiae deletion strains, locus YNL175C, strain NOP13, stronger effect = lower value 1.01 | S. cerevisiae deletion strains, locus YNL183C, strain NPR1, stronger effect = lower value 0.964 | S. cerevisiae deletion strains, locus YNL197C, strain WHI3, stronger effect = lower value 1.01 | S. cerevisiae deletion strains, locus YNL209W, strain ssb2, stronger effect = lower value 0.962 | S. cerevisiae deletion strains, locus YNL224C, strain SQS1, stronger effect = lower value 1.01 | S. cerevisiae deletion strains, locus YNL233W, strain BNI4, stronger effect = lower value 0.925 | S. cerevisiae deletion strains, locus YNL248C, strain rpa49, stronger effect = lower value 0.971 | S. cerevisiae deletion strains, locus YNL250W, strain rad50, stronger effect = lower value 0.958 | S. cerevisiae deletion strains, locus YNL271C, strain bni1, stronger effect = lower value 0.973 | S. cerevisiae deletion strains, locus YNL298W, strain CLA4, stronger effect = lower value 0.978 | S. cerevisiae deletion strains, locus YNL307C, strain MCK1, stronger effect = lower value 0.958 | S. cerevisiae deletion strains, locus YNL322C, strain KRE1 (second series), stronger effect = lower value 0.976 | S. cerevisiae deletion strains, locus YNR049C, strain mso1, stronger effect = lower value 0.977 | S. cerevisiae deletion strains, locus YNR052C, strain pop2, stronger effect = lower value 0.976 | S. cerevisiae deletion strains, locus YOL006C, strain TOP1, stronger effect = lower value 0.79 | S. cerevisiae deletion strains, locus YOL012C, strain htz1 1.06 | S. cerevisiae deletion strains, locus YOL147C, strain pex11, stronger effect = lower value 0.976 | S. cerevisiae deletion strains, locus YOR061W, strain CKA2, stronger effect = lower value 0.955 | S. cerevisiae deletion strains, locus YOR069W, strain VPS5, stronger effect = lower value 0.986 | S. cerevisiae deletion strains, locus YOR070C, strain gyp1, stronger effect = lower value 0.965 | S. cerevisiae deletion strains, locus YOR080W, strain dia2, stronger effect = lower value 0.963 | S. cerevisiae deletion strains, locus YOR083W, strain WHI5 (second series), stronger effect = lower value 1.02 | S. cerevisiae deletion strains, locus YOR083W, strain WHI5, stronger effect = lower value 0.898 | S. cerevisiae deletion strains, locus YOR106W, strain vam3, stronger effect = lower value 0.884 | S. cerevisiae deletion strains, locus YOR136W, strain idh2, stronger effect = lower value 0.968 | S. cerevisiae deletion strains, locus YOR144C, strain elg1, stronger effect = lower value 0.989 | S. cerevisiae deletion strains, locus YOR184W, strain ser1, stronger effect = lower value 1.01 | S. cerevisiae deletion strains, locus YOR231W, strain MKK1, stronger effect = lower value 1.01 | S. cerevisiae deletion strains, locus YOR265W, strain rbl2, stronger effect = lower value 0.955 | S. cerevisiae deletion strains, locus YOR270C, strain vph1, stronger effect = lower value 0.998 | S. cerevisiae deletion strains, locus YOR290C, strain snf2, stronger effect = lower value 0.96 | S. cerevisiae deletion strains, locus YOR316C, strain cot1, stronger effect = lower value 0.97 | S. cerevisiae deletion strains, locus YPL106C, strain sse1, stronger effect = lower value 0.929 | S. cerevisiae deletion strains, locus YPL240C, strain hsp82, stronger effect = lower value 0.965 | S. cerevisiae deletion strains, locus YPL241C, strain CIN2, stronger effect = lower value 0.989 and 0.995 | S. cerevisiae deletion strains, locus YPL256C, strain CLN2, stronger effect = lower value 1.07 | S. cerevisiae deletion strains, locus YPR119W, strain clb2, stronger effect = lower value 0.971 | S. cerevisiae deletion strains, locus YPR141C, strain kar3, stronger effect = lower value 0.976 | S. cerevisiae deletion strains, locus YPR163C, strain tif3, stronger effect = lower value 0.928 | S. cerevisiae deletion strains, locus YPR167C, strain met16, stronger effect = lower value 0.97 | S. cerevisiae deletion strains, strain wtn01, stronger effect = lower value 0.957 | S. cerevisiae strains, strain wild type, stronger effect = lower value 0.975
active: S. cerevisiae deletion strains, locus YLL001W, strain dnm1, stronger effect = lower value 0.879 | S. cerevisiae deletion strains, locus YLR342W, strain FKS1, stronger effect = lower value 0.844 | S. cerevisiae deletion strains, locus YOR001W, strain rrp6, stronger effect = lower value 0.889 | S. cerevisiae deletion strains, locus YPL051W, strain arl3, stronger effect = lower value 0.863 | S. cerevisiae deletion strains, locus YPL078C, strain atp4, stronger effect = lower value 0.838
